G9a block – G9a (human) methyltransferase inhibition. G9a H3K9 monomethylation, AlphaScreen, 2 h. Potency, µM (highest dose often 102 µM), inactives show top-dose activity, negative = inhibition, hits mostly inhibitors. actives 8.8% (n = 350,000). AID 504332; also: potency is read from the fitted curve at half-maximal effect; % is scaled to controls: 0 for no effect and ±100 for the full control effect; nearly all actives have a fitted effect of over 75% in size
Target sequence (Q96KQ7 913-1193 limits assumed): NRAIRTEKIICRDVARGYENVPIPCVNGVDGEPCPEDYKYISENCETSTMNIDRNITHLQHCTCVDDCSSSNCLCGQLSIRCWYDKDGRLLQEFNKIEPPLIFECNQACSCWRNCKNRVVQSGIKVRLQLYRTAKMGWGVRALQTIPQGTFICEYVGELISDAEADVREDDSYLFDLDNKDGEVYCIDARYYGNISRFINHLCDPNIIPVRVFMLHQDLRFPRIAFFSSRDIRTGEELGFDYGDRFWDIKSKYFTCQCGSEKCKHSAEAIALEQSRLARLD
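Chemiluminescent proximity detection of H3K9 monomethylation, read after 10 min bead incubation in the dark. Reaction: 20 nM G9a, 500 nM biotin-H3K9 peptide, 20 uM SAM cofactor, 2 h, room temperature, following 15 min enzyme-compound preincubation.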
HP1b binding inh – blocks HP1-beta chromodomain binding to methylated histone tails. actives 0.56% (n = 390,000). P83916. AID 540317. AlphaScreen HP1-beta / biotin-H3K9me3 peptide binding. Potency, µM (doses to about 114 µM), for inactives: at the highest dose activity change, negative = inhibition, hits mostly inhibitors; also: potency is read from the fitted curve at half-maximal effect; nearly all actives have a fitted effect of over 70% in size
Target sequence (P83916 whole entry, looked up): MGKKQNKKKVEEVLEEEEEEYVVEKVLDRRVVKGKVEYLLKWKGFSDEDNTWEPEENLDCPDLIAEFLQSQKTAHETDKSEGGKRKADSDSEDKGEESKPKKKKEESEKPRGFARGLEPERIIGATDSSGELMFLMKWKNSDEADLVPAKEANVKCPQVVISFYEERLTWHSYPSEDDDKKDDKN
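AlphaScreen: HP1-beta (50 nM) preformed 30 min with biotin-H3(1-18)K9me3 peptide (50 nM) in PBS pH 7.4, 0.01% Tween-20. Compound added for 30 min at RT, then streptavidin donor/nickel chelate acceptor beads (10 ug/mL) for 30 min.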
PLK1 PBD inh – blocks phosphopeptide binding to human PLK1 polo-box domain; P53350; Plk1 PBD binding of FITC phosphopeptide, fluorescence polarization; Potency, µM, for inactives: max response, negative = inhibition, hits mostly inhibitors; actives 2.8% (n = 360,000); also: potency is read from the fitted curve at half-maximal effect; series mostly up to about 57 µM; % is scaled to controls: 0 for no effect and ±100 for the full control effect; nearly all actives have a fitted effect of over 65% in size
JMJD2A Tudor – blocks the human JMJD2A Tudor domain. Potency, µM (titrated, usually from 114 µM), for inactives: at the top dose activity change, negative = inhibition, most hits filed as inhibitors. AlphaScreen JMJD2A-Tudor / H3K4me3 peptide binding. actives 4.4% (n = 390,000). AID 504339; also: potency is read from the fitted curve at half-maximal effect; % is scaled to controls: 0 for no effect and ±100 for the full control effect; nearly all actives have a fitted effect of over 50% in size
PI5P4K alpha inh – blocks human PI5P4K alpha kinase activity. P48426. PI5P4Kalpha enzyme, ADP-Glo luminescence, 60 min; hits give low values. max response, %. actives 1.2% (n = 330,000); active = max response of -50% or lower; inconclusive = between -30% and -50%; inactive = -30% or higher; also: value at the top dose of about 77 µM; % is scaled to controls: 0 for no effect and ±100 for the full control effect
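ADP-Glo luminescence end-point read after a 60 min room-temperature kinase reaction of PI5P4Kalpha plus substrate, initiated with ATP at 5 microM final. Buffer: 0.038 M HEPES pH 7.4, EGTA, 0.1% CHAPS, 5% DMSO.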
BAZ2B block – inhibitors of human BAZ2B bromodomain | Q9UIF8 | AlphaScreen BAZ2B-H3K14Ac peptide displacement | Potency, µM (top dose mostly 114 µM), without a hit: top-dose activity change, negative = inhibition, most hits filed as inhibitors | actives 4.4% (n = 360,000); also: potency is read from the fitted curve at half-maximal effect; % is scaled to controls: 0 for no effect and ±100 for the full control effect; nearly all actives have a fitted effect of over 60% in size
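Compounds, titrated to a top concentration of 110 uM, were incubated 30 min at room temperature with preformed BAZ2B/acetyl-K14 H3 peptide complex (50 nM each). Proximity signal was measured by AlphaScreen after 20 min with beads.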
An asterisk follows results filed as active; u = inconclusive; x = no result shown; ! = repeats disagree; [ ] = another dose, or the depositor's remark. Sampled rows, rich in hits. Any-hit rate of the full collection: about 12%. Unless noted, calls follow the shape of the dose curve; as a rule, active = well fitted curve in the direction sought with a large enough effect; inconclusive = small, poorly fitted or top-dose-only effect, or another doubt; inactive = no such curve, though single readings can be large; an effect the other way counts as inactive or inconclusive.

SMILES | G9a block | HP1b binding inh | PLK1 PBD inh | JMJD2A Tudor | PI5P4K alpha inh | BAZ2B block
COc1cc(OC)c(OC)cc1CNCCCSc1nnnn1C | 1%[59 µM] | 58% | x | -6% | x | -9%
CCC(=O)NC(=S)Nc1ccc(N2CCOCC2)cc1 | -44% | 28% | -1% | -6% | -2 | u
Nc1ccccc1Nc1c(F)c(F)nc(F)c1Cl | 13µM* | 13% | -2% | -33% | -5 | u
CC(C)C[C@@H](CNCC(=O)[C@H](C)NC(=O)c1[nH]cnc1C(=O)N[C@@H](C)CN)NC(=O)c1nc[nH]c1C(=O)N[C@@H](CC(=O)O)C(=O)O | x | u | u | 79µM* | -22 | x
CCOc1ccc(CCNC(=O)C2CCCN(c3ncnc4c3nc3n4CCCCC3)C2)cc1 (stereo not drawn) | -6% | 39% | -16% | -9% | -6 | -10%
O=C(CCCn1c(=O)c2cccn2c2ccccc21)NCCc1ccc(Cl)cc1 | u | -10% | x | u | x | u
O=C(OCC(=O)N1N=C(c2ccc(Cl)cc2)CC1c1ccco1)c1ccco1 (stereo not drawn) | u | 12% | 2% | -28% | 4 | -28%
O=C(Nc1ccc(N2CCOCC2)c2nonc12)C1CCCC1 | u | u | 19µM* | -16%[11.4 µM] | -28 | u
c1ccc(-c2cn(-c3ccccc3)c3ncnc(N4CCN(c5ccccc5)CC4)c23)cc1 | -3%[59 µM] | 5% | x | -35% | x | -25%
CC1(C(=O)NCCC#N)CCN1C(=O)C1(c2ccccc2)CCCC1 (stereo not drawn) | x | x | -5% | x | -2 | x
O=C(OCC(=O)N(C1CCCCC1)C1CCCCC1)c1ccncc1 | -3%[2.33 µM] | -1% | 21µM* | u | 2 | -10%
COc1cccc(N2CCN(C(=O)Cn3cnc4onc(-c5ccc(F)cc5)c4c3=O)CC2)c1 | -32%[59 µM] | 19% | x | -18% | x | -1%[57.1 µM]
CNC(=S)N(CCc1c(C)[nH]c2ccc(Cl)cc12)Cc1cccnc1 | 6%[2.33 µM] | -12% | -3% | u | -4 | 71µM*
Cc1ccc(-c2nc3c4ccccc4n(CC(=O)N4CCN(c5ccc(F)cc5)CC4)c(=O)n3n2)cc1 | 3%[59 µM] | 14% | x | -2% | x | -2%
CCOC(=O)c1ccc(S(=O)(=O)N2CC(=O)Nc3ccccc32)cc1 | 10µM* | 5% | u | -19% | 2 | 3%
O=S1(=O)[C@H]2C[C@H](CO)O[C@@]2(CO)CN1Cc1ccc(-c2ccc(F)cc2)cc1 | x | 62% | -2% | -15% | -1 | x
CCC(=O)N(CC(=O)Nc1sc(C)c(C)c1C(N)=O)C1CCCC1 | -10%[59 µM] | 26% | -4% | -8% | 13 | -11%
COc1cc(OC)cc(C(=O)NCC(=O)NCc2ccccn2)c1 | x | 41% | -7% | -6% | 3 | x
CCC(Sc1nnc(-c2ccc(F)cc2)c(-c2ccc(F)cc2)n1)C(=O)NC1CCCC1 (stereo not drawn) | 3%[59 µM] | 19% | x | -23% | x | -2%
CN(C)C1C(=O)C(C(N)=O)C(=O)C2(O)C(=O)C3C(=O)c4c(O)ccc(Cl)c4C(O)C3CC12 (stereo not drawn) | 16µM* | x | x | x | x | x
COc1cc(OC)cc(-c2ncc3ccccn23)c1 | 7.9µM* | u | -7% | 2.8µM* | 12 | 32µM*
COc1ccc(Cl)cc1C(=O)NNC(=O)CNC(=O)c1ccco1 | x | 50% | 3% | 3% | 1 | x
C[C@@H](NC(=O)[C@@H]1CCCN1C(=O)[C@@H]1CCCN1C(=O)c1ccccc1)c1ccccc1 | x | x | -12% | x | 2 | x
Cc1cc(/C=C2\SC(=S)NC2=O)c(C)n1C | 40µM* | -36% | -9% | 45µM* | x | 45µM*
CCOC(=O)CSC1=C(C#N)C(c2sccc2C)C(C(C)=O)=C(C)N1 (stereo not drawn) | -1% | 40% | 27µM* | 4% | x | 2%[57.1 µM]
SMILES | G9a block | HP1b binding inh | PLK1 PBD inh | JMJD2A Tudor | PI5P4K alpha inh | BAZ2B block
Cn1c(=O)cc(OCC(=O)NCCCN2CCN(c3ccccc3F)CC2)c2ccccc21 | 8% | 22% | -2% | -7% | x | -2%
COc1ccc(S(=O)(=O)N2CCN(c3ccc(C)cc3C)CC2)cc1OC | u | 1% | 24µM* | u | -1 | 1%
CCCC(=O)Nc1c(C)n[nH]c1C | 19% | -9% | 27µM* | u | -1 | -4%
COc1ccc(-n2c(-c3ccc(C)cc3)cc3c2CC(C)(C)CC3=O)cc1Cl | 10µM* | u | x | 32µM* | x | 5µM*
CCOc1ccc(C(=O)Nc2nnc(C(C)C)s2)cc1OCC | 10µM* | 2% | -12% | -8% | 0 | 4%
COc1ccc(CNC(=O)C2=C(C)C(=O)OC23CCN(C(C)=O)CC3)cc1 | 8%[59 µM] | 28% | x | 6% | x | -2%
Cc1ccccc1-c1cn(-c2ccccc2)c(=S)[nH]1 | 1.4µM* | -19% | -8% | u | -28 | u
CCN1C(=O)[C@H]2[C@@H](c3ccc(OC)cc3)N[C@]3(CCCN(Cc4ccc(Br)cc4)C3=O)[C@H]2C1=O | x | x | -4% | x | -8 | x
CCCc1[nH]nc2c1C(c1ccsc1)C(C#N)=C(N)O2 (stereo not drawn) | x | 33% | u | -8% | u | u
CN1CCC2(CCN3CCc4c(oc5ccccc45)C3C2)N(C)C1=O (stereo not drawn) | 16µM*! | x | x | x | x | x
Cc1sc2nc(SCC(N)=O)n(-c3ccccc3)c(=O)c2c1C | -4% | 43% | -19% | -2%[57.1 µM] | -9 | 9%
COc1cc(OC)c(C2C=C(c3ccc(C)cc3)Nc3c(C(=O)Nc4ccccc4)cnn32)cc1OC (stereo not drawn) | u | 7% | x | u | x | -31%
CCOc1ccc(NC2=C(Cl)C(=O)N(Cc3ccccc3)C2=O)cc1 | -45% | u | -11% | u | x | u
OC(COC1CCCCC1)CN1CCCCC1 (stereo not drawn) | 7.9µM* | -20% | -2% | 79µM* | 3 | 56µM*
COc1ccc(N=C2C(=O)N3c4c(cccc42)C(C)=CC3(C)C)cc1 | 10µM* | 28µM* | -17% | 14µM* | -12 | 35µM*
C=CCOc1ccc(C=NNc2ccc(S(=O)(=O)Nc3ccccc3C(=O)O)cc2[N+](=O)[O-])cc1OC | x | u | u | 16µM* | -83* | x
O=C(c1ccc(Br)cc1)N1CCN(Cc2ccccc2)CC1 | -5%[0.501 µM] | 29% | -4% | -13% | 7 | 5%
O=C(NCc1ccccn1)c1ccccc1OCc1ccc(Cl)cc1Cl | 61%[59 µM] | 51% | -11% | 16% | 23 | 11%
Cc1ccc(NC(=O)c2ccc(OC(F)F)cc2)cc1S(=O)(=O)N(C)C | 22%[59 µM] | 44% | 4% | -18% | -10 | 1%
CCc1ccc(CNC(=O)c2ccc(NC(=O)N3CCCCc4ccccc43)cc2)cc1 | 7%[59 µM] | -13% | x | -24% | x | -3%
CC(C)C1Nc2c(O)cc(Cl)c([N+](=O)[O-])c2C2C=CCC21 (stereo not drawn) | 25µM* | u | u | 40µM* | -26 | 25µM*
CCOC(=O)c1ccc(NC(=O)CCC(=O)NCc2ccco2)cc1 | 17% | 41% | -4% | -1% | -8 | -5%
CCc1ccc(CN2CCc3nc(N4CCN(c5ccccc5F)CC4)ncc3C2)cc1 | -5%[12.7 µM] | 52% | x | -15% | x | -21%

Screening results from PubChem BioAssay.
